# Data published in PubChem BioAssay (EPA / NIEHS).
# Calls of active or inactive are those of the source. Rule for the calls: active = hit-call score of the fitted dose curve at least 0.9, where 1 is the maximum; inconclusive = response in the unintended direction; inactive = score below 0.9.
# Biological target: Androgen Receptor/SRC-1 Co-activator, AR (gene 367) (UniProt P10275)
# Assay: OT_AR_ARSRC1_0960: Odyssey Thera (OT) 16-hour HEK293T Protein-Complementation Assay for Androgen Receptor/SRC-1 Co-activator (AID 2283353);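 note: actives raise the signal above DMSO so potency reflects increased AR and SRC-1 complex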
# Experimental: OT_AR_ARSRC1_0960 is a cell-based, single-readout assay that uses HEK293T, a human kidney cell line, with measurements taken at 16 hours after chemical dosing in a 384-well plate.OT_AR_ARSRC1_0960 is one of one assay component(s) measured or calculated from the OT_AR_ARSRC1_0960 assay. It is designed to make measurements of protein fragment complementation, a form of binding reporter, as detected with fluorescence intensity signals by Protein-fragment Complementation technology.Data from the assay component OT_AR_ARSRC1_0960 was analyzed into 1 assay endpoint. This assay endpoint, OT_AR_ARSRC1_0960, was analyzed in the positive analysis fitting direction relative to DMSO as the negative control and baseline of activity. Using a type of binding reporter, measures of receptor for gain-of-signal activity can be used to understand the binding at the pathway-level as they relate to the gene AR. Furthermore, this assay endpoint can be referred to as a primary readout, because the performed assay has only produced 1 assay endpoint. To generalize the intended target to other relatable targets, this assay endpoint is annotated to the nuclear receptor intended target family, where the subfamily is steroidal.
# Protein-fragment complementation assay, or PCA, is a method for the identification and quantification of protein-protein interactions. In the PCA, the proteins of interest ("bait" and "prey") are each covalently linked to fragments of a third protein (e.g. DHFR, which acts as a "reporter"). Interaction between the bait and the prey proteins brings the fragments of the reporter protein in close proximity to allow them to form a functional reporter protein whose activity can be measured. The OT AR / SRC-1 assay assessed androgen receptor chemical interactions using a rapidly maturing, intensely fluorescent mutant of YFP known as Venus, rationally dissected into two separate fragments. […] Fusion constructs were transfected into HEK293T cells with a (Gly4Ser)2 linker between the AR/SRC-1 and YFP fragment genes to facilitate complementation when interacting proteins bring fragments into close proximity. The construct is stably expressed in HEK293T cells. […] Images were acquired on an Evotec Opera at 2 wavelengths (488 and 635nm), and the ratio of fluorescence in the nucleus relative to fluorescence in the cytoplasm (N/C Ratio) in the 488nm channel was calculated for a minimum of 400 cells per image. Both agonists and antagonists of the AR receptor induce nuclear translocation to varying degrees. […] The OT AR/SRC-1 assay was also run for 16 hours (see description for OT_AR_ARSRC1_0960).
# Sequence of Androgen Receptor/SRC-1 Co-activator, AR (gene 367) (P10275 whole entry, looked up): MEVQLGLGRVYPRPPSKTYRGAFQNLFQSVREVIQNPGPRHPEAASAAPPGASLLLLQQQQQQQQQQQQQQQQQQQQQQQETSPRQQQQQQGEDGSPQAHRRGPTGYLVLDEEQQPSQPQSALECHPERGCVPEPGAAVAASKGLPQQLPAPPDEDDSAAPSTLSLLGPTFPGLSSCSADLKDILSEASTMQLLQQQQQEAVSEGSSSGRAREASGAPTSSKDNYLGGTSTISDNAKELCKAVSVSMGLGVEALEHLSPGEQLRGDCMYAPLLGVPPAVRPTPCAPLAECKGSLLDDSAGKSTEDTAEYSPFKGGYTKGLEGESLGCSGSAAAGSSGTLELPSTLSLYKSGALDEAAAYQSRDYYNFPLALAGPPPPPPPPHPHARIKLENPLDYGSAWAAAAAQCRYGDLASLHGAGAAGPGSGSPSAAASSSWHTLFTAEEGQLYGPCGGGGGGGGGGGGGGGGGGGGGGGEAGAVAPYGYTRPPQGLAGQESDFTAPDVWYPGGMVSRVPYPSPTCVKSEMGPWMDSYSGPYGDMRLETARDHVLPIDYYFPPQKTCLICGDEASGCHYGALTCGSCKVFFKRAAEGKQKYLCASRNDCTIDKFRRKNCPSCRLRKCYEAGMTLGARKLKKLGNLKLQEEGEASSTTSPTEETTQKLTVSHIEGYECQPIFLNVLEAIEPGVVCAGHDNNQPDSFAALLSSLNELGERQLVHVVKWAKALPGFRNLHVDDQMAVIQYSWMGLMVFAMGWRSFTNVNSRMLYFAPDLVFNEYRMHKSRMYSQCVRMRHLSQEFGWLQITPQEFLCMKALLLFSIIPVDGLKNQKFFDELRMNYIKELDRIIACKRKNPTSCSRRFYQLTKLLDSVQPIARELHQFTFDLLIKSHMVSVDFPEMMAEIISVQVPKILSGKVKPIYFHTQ
SMILES,outcome,AC50
CCCCCC[C@@H](O)C/C=C\CCCCCCCC(=O)OCC(O)CO (some centres not stated),inactive,–
CN(C)Cc1cc(CN(C)C)c(O)c(CN(C)C)c1,inactive,–
C=C1C[C@H]2[C@@H]3C=C(C)C4=CC(=O)CC[C@]4(C)[C@H]3CC[C@]2(C)[C@@]1(OC(C)=O)C(C)=O,–,6.25 µM (active)
Cc1ccc(C)c(OCCCC(C)(C)C(=O)O)c1,inactive,–
O=C(O)c1ccc2c(c1)C(=O)OC2=O,inactive,–
N#Cc1ccc(C(c2ccc(C#N)cc2)n2cncn2)cc1,inactive,–
CC(=O)OCc1ccccc1,inactive,–
COc1ccc(C(=O)c2ccccc2)c(O)c1,inactive,–
Cc1c(C(=O)c2c[nH]n(C)c2=O)ccc(S(C)(=O)=O)c1C1=NOCC1,inactive,–
CC(=O)OC1CCCCC1C(C)(C)C (configuration not stated),inactive,–
CCCCC(CC)COC(=O)/C=C/c1ccc(OC)cc1 (configuration not stated),–,50 µM (active)
Oc1ccc(-c2ccccc2)c(Cl)c1,–,40 µM (active)
CCC[Si](OC)(OC)OC,inactive,–
CCCCCCCCCC(C)=O,inactive,–
CCCCCCCCCCCCCC(=O)OC(C)C,inactive,–
CCc1cccc(C)c1N,inactive,–
COc1cc(O)c(C(=O)c2ccccc2)cc1S(=O)(=O)O,inactive,–
